What all share (assay): DAPPL (digital affinity profiling via proximity ligation, sequencing); 10 mM Tris-HCl pH 7.5, 50 mM NaCl, 1 mM DTT, 4% glycerol, room temperature, 30 min; GST-TFs on glutathione beads, 16-mer random dsDNA library, 0.1% formaldehyde crosslink after washing; high values mean tight binding
In one assay the target is T1, FEV (Homo sapiens, UniProt Q99581 1-238).
T1 sequence: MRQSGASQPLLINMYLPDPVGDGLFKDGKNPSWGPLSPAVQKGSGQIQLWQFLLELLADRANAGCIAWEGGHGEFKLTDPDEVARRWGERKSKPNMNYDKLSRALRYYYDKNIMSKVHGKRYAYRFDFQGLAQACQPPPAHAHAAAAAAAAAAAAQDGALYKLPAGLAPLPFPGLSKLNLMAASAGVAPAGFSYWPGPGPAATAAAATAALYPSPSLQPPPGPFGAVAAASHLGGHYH
Particulars: protein: recombinant; tags: N-terminal GST; dsDNA, one strand shown. The gist of the method:
(§1)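 Pools were built from human transcription factors expressed in yeast as GST fusions, captured on glutathione beads and DNA-barcoded, along with a tag-only sample. Incubation with 200 nmole of a 16-mer random double-stranded DNA library lasted 30 min at room temperature in Tris/NaCl/DTT/glycerol buffer, and was followed by washing, 0.1% formaldehyde crosslinking, proximity ligation, PCR amplification and Illumina NextSeq500 sequencing. Binding signal is the quotient of each hexamer's read frequency for a factor and its frequency for the tag-only sample.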

A further assay has as its target ETV5 (Homo sapiens, UniProt P41161 1-510). The following applies: protein: recombinant; tags: N-terminal GST; dsDNA, one strand shown. In a few lines: as §1
The target in a further assay is HSF1 (Homo sapiens, UniProt Q00613 1-529). The following applies: protein: recombinant; tags: N-terminal GST; chain copies: 3; dsDNA, one strand shown. The gist of the method:
as §1

The next assay has as its target T2, SPIC (Homo sapiens, UniProt Q8N5J4 1-248).
T2 sequence: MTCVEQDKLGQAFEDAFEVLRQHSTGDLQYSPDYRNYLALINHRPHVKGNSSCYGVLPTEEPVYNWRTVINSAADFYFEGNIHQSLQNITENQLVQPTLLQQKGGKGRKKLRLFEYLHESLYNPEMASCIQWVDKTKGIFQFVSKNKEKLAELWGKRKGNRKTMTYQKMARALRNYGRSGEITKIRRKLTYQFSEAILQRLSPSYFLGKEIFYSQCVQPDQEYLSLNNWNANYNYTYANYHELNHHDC
The following applies: protein: recombinant; tags: N-terminal GST; dsDNA, one strand shown. The gist of the method:
as §1

In a further assay the target is ELF4 (Homo sapiens, UniProt Q99607 1-663). Particulars: protein: recombinant; tags: N-terminal GST; dsDNA, one strand shown. The gist of the method: as §1
For a further assay, the target named is T3, ELK4 (Homo sapiens, UniProt P28324-2 1-405).
T3 sequence: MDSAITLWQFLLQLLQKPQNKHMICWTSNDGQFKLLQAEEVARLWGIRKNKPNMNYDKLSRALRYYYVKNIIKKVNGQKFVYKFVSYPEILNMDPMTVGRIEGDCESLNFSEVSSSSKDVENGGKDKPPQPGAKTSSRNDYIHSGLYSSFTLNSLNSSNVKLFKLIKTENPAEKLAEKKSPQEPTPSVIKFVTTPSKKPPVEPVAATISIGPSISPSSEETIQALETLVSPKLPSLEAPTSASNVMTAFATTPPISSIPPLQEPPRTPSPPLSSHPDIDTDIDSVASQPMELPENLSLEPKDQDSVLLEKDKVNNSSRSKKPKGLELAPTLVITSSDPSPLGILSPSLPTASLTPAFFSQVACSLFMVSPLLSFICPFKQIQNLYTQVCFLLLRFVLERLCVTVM
Particulars: protein: recombinant; tags: N-terminal GST; dsDNA, one strand shown. The gist of the method: as §1

A further assay deals with T4, ETV2 (Homo sapiens, UniProt O00321 1-342).
T4 sequence: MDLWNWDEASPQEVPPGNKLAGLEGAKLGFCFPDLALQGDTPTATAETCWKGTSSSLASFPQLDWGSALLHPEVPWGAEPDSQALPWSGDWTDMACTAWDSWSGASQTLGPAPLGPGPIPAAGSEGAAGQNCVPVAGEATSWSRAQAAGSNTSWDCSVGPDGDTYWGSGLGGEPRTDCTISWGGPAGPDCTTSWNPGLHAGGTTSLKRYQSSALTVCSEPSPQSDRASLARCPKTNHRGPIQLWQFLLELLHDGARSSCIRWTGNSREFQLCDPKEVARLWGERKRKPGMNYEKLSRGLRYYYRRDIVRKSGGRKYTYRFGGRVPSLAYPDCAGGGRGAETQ
Particulars: protein: recombinant; tags: N-terminal GST; dsDNA, one strand shown. In a few lines:
as §1

Another assay addresses T5, ELF3 (Homo sapiens, UniProt P78545 1-371).
T5 sequence: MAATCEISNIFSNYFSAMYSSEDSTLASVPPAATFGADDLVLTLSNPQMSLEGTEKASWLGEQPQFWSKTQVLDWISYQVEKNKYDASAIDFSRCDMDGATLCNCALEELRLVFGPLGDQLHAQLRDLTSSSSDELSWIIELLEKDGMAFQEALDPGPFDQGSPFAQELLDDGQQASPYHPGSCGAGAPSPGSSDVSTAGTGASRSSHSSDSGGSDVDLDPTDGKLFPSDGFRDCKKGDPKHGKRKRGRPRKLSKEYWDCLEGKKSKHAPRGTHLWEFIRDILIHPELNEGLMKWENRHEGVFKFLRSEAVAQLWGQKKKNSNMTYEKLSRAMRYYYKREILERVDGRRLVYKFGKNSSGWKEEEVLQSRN
The following applies: protein: recombinant; tags: N-terminal GST; dsDNA, one strand shown. The gist of the method: as §1

A further assay addresses CRX (Homo sapiens, UniProt O43186 1-299). Particulars: protein: recombinant; tags: N-terminal GST; dsDNA, one strand shown. The gist of the method:
as §1

A further assay deals with ETV1 (Homo sapiens, UniProt P50549 1-477). Particulars: protein: recombinant; tags: N-terminal GST; dsDNA, one strand shown. In a few lines:
as §1

The next assay deals with T6, ERF (Homo sapiens, UniProt P50548 1-548).
T6 sequence: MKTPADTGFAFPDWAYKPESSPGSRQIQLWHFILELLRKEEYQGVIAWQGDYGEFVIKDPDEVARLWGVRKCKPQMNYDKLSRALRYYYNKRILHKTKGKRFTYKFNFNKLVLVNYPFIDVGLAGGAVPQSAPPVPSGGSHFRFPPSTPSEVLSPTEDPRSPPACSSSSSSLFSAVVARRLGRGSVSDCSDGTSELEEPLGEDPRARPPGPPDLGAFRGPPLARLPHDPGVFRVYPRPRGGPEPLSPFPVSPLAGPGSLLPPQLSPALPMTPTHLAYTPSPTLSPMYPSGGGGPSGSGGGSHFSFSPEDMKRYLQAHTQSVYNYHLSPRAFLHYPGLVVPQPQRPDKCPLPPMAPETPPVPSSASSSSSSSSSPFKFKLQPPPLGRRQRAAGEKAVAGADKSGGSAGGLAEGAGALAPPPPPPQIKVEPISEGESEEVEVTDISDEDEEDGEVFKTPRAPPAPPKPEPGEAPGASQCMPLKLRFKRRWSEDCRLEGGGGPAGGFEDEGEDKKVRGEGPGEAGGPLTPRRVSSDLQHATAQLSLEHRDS
The following applies: protein: recombinant; tags: N-terminal GST; dsDNA, one strand shown. In a few lines:
as §1

The next assay has as its target T7, ETV3L (Homo sapiens, UniProt Q6ZN32 1-361).
T7 sequence: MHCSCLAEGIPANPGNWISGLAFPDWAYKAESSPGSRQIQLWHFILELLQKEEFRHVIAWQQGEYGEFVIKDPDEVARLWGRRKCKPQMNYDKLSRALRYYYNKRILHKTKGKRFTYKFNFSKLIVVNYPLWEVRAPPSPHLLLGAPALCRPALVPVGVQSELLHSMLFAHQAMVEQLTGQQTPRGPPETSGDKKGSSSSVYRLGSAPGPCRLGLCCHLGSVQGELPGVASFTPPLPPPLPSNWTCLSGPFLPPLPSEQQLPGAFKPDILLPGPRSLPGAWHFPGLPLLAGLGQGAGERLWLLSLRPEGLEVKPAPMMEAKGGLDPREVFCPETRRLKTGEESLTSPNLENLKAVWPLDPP
Particulars: protein: recombinant; tags: N-terminal GST; dsDNA, one strand shown. In a few lines: as §1

In another assay the target is T8, ETS2 (Homo sapiens, UniProt P15036 1-469).
T8 sequence: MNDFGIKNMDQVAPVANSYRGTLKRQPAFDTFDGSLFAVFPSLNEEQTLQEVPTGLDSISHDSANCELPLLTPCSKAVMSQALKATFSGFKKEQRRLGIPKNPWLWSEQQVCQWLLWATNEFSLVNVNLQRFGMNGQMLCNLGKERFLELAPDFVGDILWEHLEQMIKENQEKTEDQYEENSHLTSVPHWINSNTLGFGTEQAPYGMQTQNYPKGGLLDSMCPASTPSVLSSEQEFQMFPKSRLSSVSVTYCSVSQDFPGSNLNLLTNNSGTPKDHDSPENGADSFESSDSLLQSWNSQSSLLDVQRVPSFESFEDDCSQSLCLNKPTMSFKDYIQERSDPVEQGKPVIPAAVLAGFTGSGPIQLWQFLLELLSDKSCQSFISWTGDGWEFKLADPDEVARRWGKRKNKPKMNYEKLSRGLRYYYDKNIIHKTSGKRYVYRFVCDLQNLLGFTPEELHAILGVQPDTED
Particulars: protein: recombinant; tags: N-terminal GST; dsDNA, one strand shown. In a few lines:
as §1

The target of a further assay is T9, SPDEF (Homo sapiens, UniProt O95238 1-335).
T9 sequence: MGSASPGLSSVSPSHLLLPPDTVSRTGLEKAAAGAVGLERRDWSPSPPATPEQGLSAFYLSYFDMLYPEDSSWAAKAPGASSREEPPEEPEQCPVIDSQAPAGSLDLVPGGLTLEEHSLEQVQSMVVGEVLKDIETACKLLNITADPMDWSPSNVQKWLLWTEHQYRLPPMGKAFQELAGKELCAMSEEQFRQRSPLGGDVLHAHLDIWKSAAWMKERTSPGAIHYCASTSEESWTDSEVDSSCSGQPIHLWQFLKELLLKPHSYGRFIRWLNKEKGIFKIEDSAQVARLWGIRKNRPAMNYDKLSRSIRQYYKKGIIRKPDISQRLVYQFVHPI
Particulars: protein: recombinant; tags: N-terminal GST; dsDNA, one strand shown. In a few lines:
as §1

Another assay addresses T10, ETV7 (Homo sapiens, UniProt Q9Y603 1-341).
T10 sequence: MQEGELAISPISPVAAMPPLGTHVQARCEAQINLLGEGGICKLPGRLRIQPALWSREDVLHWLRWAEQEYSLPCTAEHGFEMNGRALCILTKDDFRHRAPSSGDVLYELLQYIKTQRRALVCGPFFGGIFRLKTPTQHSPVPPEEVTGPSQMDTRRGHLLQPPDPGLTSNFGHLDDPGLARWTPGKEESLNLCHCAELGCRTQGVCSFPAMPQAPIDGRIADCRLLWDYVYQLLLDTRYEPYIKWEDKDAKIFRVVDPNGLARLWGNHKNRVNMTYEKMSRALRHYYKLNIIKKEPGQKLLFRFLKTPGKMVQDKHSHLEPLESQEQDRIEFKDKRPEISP
Particulars: protein: recombinant; tags: N-terminal GST; dsDNA, one strand shown. In a few lines: as §1

The target of a further assay is T11, ELF5 (Homo sapiens, UniProt Q9UKW6-2 1-255).
T11 sequence: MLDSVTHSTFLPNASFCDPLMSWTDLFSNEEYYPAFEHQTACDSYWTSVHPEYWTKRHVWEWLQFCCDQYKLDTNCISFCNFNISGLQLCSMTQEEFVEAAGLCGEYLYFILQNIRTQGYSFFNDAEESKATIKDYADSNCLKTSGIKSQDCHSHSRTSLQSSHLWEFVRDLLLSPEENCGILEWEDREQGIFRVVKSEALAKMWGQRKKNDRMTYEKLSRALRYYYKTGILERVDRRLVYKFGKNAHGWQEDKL
The following applies: protein: recombinant; tags: N-terminal GST; dsDNA, one strand shown. In a few lines: as §1

The target of another assay is T12, ETV3 (Homo sapiens, UniProt P41162-2 1-143).
T12 sequence: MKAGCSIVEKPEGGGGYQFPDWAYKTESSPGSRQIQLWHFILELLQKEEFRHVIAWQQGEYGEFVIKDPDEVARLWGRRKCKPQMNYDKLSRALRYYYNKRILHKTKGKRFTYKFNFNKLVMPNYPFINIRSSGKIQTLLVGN
Particulars: protein: recombinant; tags: N-terminal GST; dsDNA, one strand shown. In a few lines: as §1

The target of the next assay is ETV6 (Homo sapiens, UniProt P41212 1-452). The following applies: protein: recombinant; tags: N-terminal GST; dsDNA, one strand shown. In a few lines: as §1
Sequence of ETV6 (P41212 whole entry): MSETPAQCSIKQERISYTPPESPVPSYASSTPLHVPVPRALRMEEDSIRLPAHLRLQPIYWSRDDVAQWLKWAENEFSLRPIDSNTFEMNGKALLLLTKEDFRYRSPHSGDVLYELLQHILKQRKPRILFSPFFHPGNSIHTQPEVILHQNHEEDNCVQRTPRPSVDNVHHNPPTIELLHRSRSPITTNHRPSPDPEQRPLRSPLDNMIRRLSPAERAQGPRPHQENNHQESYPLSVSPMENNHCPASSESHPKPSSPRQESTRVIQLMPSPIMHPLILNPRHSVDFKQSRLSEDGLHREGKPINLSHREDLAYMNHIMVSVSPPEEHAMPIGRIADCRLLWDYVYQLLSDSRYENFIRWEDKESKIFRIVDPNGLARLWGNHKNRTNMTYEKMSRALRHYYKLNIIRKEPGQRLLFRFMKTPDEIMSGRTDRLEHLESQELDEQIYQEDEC

Sequence of CRX (O43186 whole entry): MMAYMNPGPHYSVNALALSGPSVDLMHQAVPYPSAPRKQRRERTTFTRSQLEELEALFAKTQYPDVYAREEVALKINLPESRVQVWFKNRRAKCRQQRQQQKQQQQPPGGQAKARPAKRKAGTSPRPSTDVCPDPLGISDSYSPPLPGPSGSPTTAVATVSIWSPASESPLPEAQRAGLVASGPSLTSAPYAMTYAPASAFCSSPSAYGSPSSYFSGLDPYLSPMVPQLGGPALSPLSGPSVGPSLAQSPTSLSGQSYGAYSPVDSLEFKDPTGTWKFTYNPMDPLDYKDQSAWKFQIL
Sequence of HSF1 (Q00613 whole entry): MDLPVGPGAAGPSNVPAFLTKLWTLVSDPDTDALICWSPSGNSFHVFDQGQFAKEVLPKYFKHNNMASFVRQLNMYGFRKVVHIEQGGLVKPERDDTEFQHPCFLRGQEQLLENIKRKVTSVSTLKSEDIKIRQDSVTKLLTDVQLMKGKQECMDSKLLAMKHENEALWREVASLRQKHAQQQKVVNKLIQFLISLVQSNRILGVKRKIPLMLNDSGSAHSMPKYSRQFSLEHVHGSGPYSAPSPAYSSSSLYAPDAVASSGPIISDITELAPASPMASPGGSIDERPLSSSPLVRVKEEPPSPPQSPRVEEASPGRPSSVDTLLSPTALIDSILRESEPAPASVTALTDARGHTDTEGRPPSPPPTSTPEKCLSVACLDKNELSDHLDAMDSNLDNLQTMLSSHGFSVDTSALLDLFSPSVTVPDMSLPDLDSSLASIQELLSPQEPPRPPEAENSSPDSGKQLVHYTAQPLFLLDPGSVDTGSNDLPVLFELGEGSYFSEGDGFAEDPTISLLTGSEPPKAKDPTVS
Sequence of ETV5 (P41161 whole entry): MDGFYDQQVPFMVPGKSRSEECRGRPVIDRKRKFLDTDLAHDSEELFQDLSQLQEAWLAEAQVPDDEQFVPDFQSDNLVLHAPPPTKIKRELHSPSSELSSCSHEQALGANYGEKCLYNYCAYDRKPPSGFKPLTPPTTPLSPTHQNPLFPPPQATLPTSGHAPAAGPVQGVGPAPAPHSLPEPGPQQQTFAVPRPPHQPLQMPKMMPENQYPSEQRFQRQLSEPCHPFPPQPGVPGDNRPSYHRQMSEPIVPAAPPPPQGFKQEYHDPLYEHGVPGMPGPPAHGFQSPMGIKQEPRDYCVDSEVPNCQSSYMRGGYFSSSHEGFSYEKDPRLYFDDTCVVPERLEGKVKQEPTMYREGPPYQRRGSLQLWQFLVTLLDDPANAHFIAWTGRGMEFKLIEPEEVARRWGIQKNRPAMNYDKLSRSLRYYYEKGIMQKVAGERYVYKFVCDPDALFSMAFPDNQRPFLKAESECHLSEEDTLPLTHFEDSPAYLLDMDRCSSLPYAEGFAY
Sequence of ELF4 (Q99607 whole entry): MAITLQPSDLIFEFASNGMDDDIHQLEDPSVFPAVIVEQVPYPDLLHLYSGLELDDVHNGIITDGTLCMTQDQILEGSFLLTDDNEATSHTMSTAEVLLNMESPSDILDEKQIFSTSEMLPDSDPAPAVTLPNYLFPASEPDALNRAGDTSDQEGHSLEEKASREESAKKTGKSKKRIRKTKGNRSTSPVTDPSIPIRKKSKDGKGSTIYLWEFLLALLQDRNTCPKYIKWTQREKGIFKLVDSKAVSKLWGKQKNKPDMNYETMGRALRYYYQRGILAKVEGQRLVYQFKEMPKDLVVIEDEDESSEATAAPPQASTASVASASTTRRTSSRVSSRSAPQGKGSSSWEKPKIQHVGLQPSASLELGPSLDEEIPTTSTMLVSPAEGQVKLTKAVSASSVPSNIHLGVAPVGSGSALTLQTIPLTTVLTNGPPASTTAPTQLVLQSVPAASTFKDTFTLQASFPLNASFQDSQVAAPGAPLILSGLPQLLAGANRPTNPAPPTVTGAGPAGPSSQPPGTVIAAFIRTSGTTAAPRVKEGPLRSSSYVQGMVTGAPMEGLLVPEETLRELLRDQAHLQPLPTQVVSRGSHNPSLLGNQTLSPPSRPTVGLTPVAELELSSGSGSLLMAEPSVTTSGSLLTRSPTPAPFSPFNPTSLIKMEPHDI
Sequence of ETV1 (P50549 whole entry): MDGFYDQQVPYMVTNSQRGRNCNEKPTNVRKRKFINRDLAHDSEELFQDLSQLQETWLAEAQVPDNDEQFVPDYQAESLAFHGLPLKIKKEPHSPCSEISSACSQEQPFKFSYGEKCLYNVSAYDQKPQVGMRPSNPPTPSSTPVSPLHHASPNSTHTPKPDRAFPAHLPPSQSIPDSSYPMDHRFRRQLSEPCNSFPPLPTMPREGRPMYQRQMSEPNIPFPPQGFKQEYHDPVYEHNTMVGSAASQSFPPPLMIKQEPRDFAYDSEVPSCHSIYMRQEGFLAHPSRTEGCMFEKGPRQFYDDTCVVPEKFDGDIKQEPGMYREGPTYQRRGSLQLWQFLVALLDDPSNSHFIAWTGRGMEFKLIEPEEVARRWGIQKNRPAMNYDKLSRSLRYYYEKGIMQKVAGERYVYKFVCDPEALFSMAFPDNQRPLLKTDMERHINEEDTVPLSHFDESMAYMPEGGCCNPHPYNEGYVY

Take CGAACC: the binding signal in the assay with FEV is 1.24 fold enrichment (6-mer frequency, TF over GST control); in the assay with ETV5 it was 1.21 fold enrichment (6-mer frequency, TF over GST control); with HSF1, 1.47 fold enrichment (6-mer frequency, TF over GST control); with SPIC, 1.23 fold enrichment (6-mer frequency, TF over GST control); in the assay with ELF4, 1.26 fold enrichment (6-mer frequency, TF over GST control); with ELK4, 1.26 fold enrichment (6-mer frequency, TF over GST control). In addition, the binding signal with ETV2 was 1.2 fold enrichment (6-mer frequency, TF over GST control); with ELF3, 1.24 fold enrichment (6-mer frequency, TF over GST control); with CRX it was 1.02 fold enrichment (6-mer frequency, TF over GST control); in the assay with ETV1, 1.13 fold enrichment (6-mer frequency, TF over GST control); in the assay with ERF it was 1.12 fold enrichment (6-mer frequency, TF over GST control); in the assay with ETV3L it was 1.15 fold enrichment (6-mer frequency, TF over GST control). Moreover, the binding signal was 1.14 fold enrichment (6-mer frequency, TF over GST control) in the assay with ETS2; 1.23 fold enrichment (6-mer frequency, TF over GST control) with SPDEF; 1.11 fold enrichment (6-mer frequency, TF over GST control) in the assay with ETV7; 1.09 fold enrichment (6-mer frequency, TF over GST control) with ELF5; 1.07 fold enrichment (6-mer frequency, TF over GST control) in the assay with ETV3; 1.1 fold enrichment (6-mer frequency, TF over GST control) with ETV6.

These data come from paper PMC7862700, “An all-to-all approach to the identification of sequence-specific readers for epigenetic DNA modifications on cytosine”.
